# Results filed as inconclusive are left out. Where a call stands in place of a potency, no number is given. Activity calls are given as the source filed them. Calls come from the whole dose curve; as a rule, active = well fitted curve in the direction sought with a large enough effect; inconclusive = small, poorly fitted or top-dose-only effect, or another doubt; inactive = no such curve, though single readings can be large; an effect the other way counts as inactive or inconclusive.
# Key:
# [1] = HPAF-II 24hr Apoptosis Induction qHTS against the NCATS CANVASS Library (AID 1347356)
# How it was run: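 Using an 11-point qHTS format, HPAF-II cells in DMEM/10% FBS received compounds for 24 h; doxorubicin titration as control. Caspase-3/7 activity quantified by DEVD-luciferase luminescence.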
# [2] = HEK293 18hr Apoptosis Induction qHTS against the NCATS CANVASS Library (AID 1347357)
# How it was run: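 Cells seeded at 500/well in DMEM + 10% FBS. Compounds pinned, 11 concentrations. 18 h, 37 degrees C/5% CO2. Caspase-Glo 3/7 added, 15 min RT dark, luminescence read.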
# [3] = HPAF-II 12hr Apoptosis Induction qHTS against the NCATS CANVASS Library (AID 1347358)
# How it was run: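 Twelve-hour compound exposure of HPAF-II cells in DMEM with 10% FBS, then luminescent Caspase-Glo 3/7 detection after 15 min at room temperature; doxorubicin control.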
# [4] = HPAF-II 18hr Apoptosis Induction qHTS against the NCATS CANVASS Library (AID 1347360)
# How it was run: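 Seed HPAF-II cells at 500/well in DMEM + 10% FBS, pin-transfer compounds, incubate 18 hours at 37 degrees C/5% CO2, add Caspase-Glo 3/7 reagent, wait 15 min, read luminescence.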
# [5] = biological target: Luciferin 4-monooxygenase (Photinus pyralis) (UniProt P08659); assay: Firefly luciferase counterscreen qHTS: Assay Interference Panel against the NCATS CANVASS Library (AID 1347363); note: potency is the fitted concentration of half-maximal effect
# How it was run: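 Purified P. pyralis luciferase was added to compounds (11-point series) preincubated 15 min at room temperature with substrate containing 0.013 mM D-luciferin and 0.013 mM ATP; luminescence was read after 5 min.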
# [6] = qHTS for ATAD5 Agonist screened against the NCATS CANVASS Library (AID 1347367);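 note: luciferase reporter driven by ATAD5 which rises upon DNA damage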
# How it was run: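 HEK293T-ATAD5 luc reporter; 2000 cells/well; 5hr settle; cpd 11-pt qHTS; 16hr 37C 5% CO2 dark; viability by CellTiter-Fluor (AFC fluorescence); then luciferase luminescence, 30min RT.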
# [7] = biological target: Nuclear receptor subfamily 1 group I member 3 (Homo sapiens) (UniProt Q14994); assay: qHTS for Constitutive Androstane Receptor (CAR) Agonist screened against the NCATS CANVASS Library (AID 1347373);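 note: every well also contained 1.5 µM PK11195 alongside the test compound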; note: potency is the fitted concentration of half-maximal effect
# How it was run: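 In an 11-point concentration series, compounds were incubated 24hr with HepG2 cells carrying hCAR and a CYP2B6-2.2kb reporter, with PK11195 at 1.5uM final. A CellTiter-Fluor viability read preceded the ONE-Glo luminescence read.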
# [8] = 10-beta competent E. coli microbial cell viability qHTS against the NCATS CANVASS Library (AID 1347376); note: series mostly up to about 46 µM
# How it was run: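 Overnight 37C exposure of 10-beta E. coli (0.2 OD) to an 11-point concentration series; ATP-based luminescence after 20 min room-temperature reagent incubation; daunomycin as control.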
# [9] = Inflammasome Signaling qHTS Counterscreen: IL-1-beta AlphaLISA counterscreen against the NCATS CANVASS Library (AID 1347381);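 note: cell-free check with purified IL-1β in medium and no THP-1 cells; series mostly up to about 57 µM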
# How it was run: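 Here, no cellular stimulation occurs; compounds in an 11-point series meet 4 pg purified IL-1-beta directly. Bead-based AlphaLISA detection follows (1 h acceptor/antibody, then 30 min donor, dark, room temperature), with excitation at 680 nm.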
# [10] = Cytotoxicity qHTS for assessment of Hepg2 cells membrane integrity screened against the NCATS CANVASS Library (AID 1347387)
# How it was run: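 Membrane damage in HepG2 monolayers was estimated from released LDH, measured with CytoTox-ONE (ex 560/em 590 nm), after 5 hr treatment across 0.59 nM - 46 uM final.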
# [11] = qHTS for activators of dead-cell proteases activity screened against the NCATS CANVASS Library (AID 1347392);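 note: luminescence from protease leaking out of membrane-damaged cells cleaving impermeant substrate; rising signal means more cytotoxicity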
# How it was run: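 Cytotoxicity in HepG2 cells was assessed by released protease cleaving AAF-aminoluciferin, with luminescence as signal. Exposure lasted 5 h at 37C across an 11-point series.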
# [12] = Redox Reaction Profiling qHTS: Assay Interference Panel against the NCATS CANVASS Library (AID 1347401); note: potency is the fitted concentration of half-maximal effect
# How it was run: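 Quantitative HTS over an 11-point series was run in HEPES pH 7.3 with 50 mM NaCl, 200 uM DTT and 5 uM resazurin. Initial and 15-min resorufin fluorescence readings were taken.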
# Chain of Nuclear receptor subfamily 1 group I member 3 (Homo sapiens) (Q14994 whole entry, looked up): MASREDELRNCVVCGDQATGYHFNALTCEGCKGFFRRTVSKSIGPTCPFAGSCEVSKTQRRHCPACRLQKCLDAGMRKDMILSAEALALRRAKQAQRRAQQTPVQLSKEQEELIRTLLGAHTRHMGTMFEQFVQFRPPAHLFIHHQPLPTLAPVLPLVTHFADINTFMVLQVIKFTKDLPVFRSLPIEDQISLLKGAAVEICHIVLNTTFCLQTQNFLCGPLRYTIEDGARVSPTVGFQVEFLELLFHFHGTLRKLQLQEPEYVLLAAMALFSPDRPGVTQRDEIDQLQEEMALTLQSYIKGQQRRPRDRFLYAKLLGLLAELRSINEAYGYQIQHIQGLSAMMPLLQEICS
# Chain of Luciferin 4-monooxygenase (Photinus pyralis) (P08659 whole entry, looked up): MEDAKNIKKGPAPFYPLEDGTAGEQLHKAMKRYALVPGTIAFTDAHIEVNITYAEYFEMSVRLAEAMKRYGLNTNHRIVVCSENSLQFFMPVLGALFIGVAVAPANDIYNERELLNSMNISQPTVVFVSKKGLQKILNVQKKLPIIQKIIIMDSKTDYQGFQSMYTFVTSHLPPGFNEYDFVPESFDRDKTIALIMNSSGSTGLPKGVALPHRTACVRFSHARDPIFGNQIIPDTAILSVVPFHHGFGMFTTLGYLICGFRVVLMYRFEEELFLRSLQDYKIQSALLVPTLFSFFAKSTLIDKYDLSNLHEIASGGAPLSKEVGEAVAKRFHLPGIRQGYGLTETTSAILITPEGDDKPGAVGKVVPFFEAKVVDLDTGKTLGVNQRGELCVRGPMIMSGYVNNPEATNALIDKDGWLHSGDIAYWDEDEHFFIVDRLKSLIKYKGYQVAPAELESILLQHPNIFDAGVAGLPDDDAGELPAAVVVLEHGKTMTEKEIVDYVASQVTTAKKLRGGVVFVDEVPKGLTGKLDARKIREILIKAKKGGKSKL
SMILES,outcome [1],outcome [2],outcome [3],outcome [4],Potency [5],Potency [6],Potency [7],outcome [8],outcome [9],outcome [10],outcome [11],Potency [12]
C/C=C(\C)C(=O)O[C@@H]1[C@@H](O)[C@@H]2O[C@H]3[C@H](O[C@@H](CCCCC)CCCCCCC(=O)CCC(=O)OC[C@@H](O2)[C@H]1OC(=O)/C=C/c1ccccc1)O[C@H](C)[C@H](OC(C)=O)[C@@H]3O,inactive,inactive,inactive,inactive,inactive,inactive,inactive,inactive,inactive,inactive,inactive,inactive
CC[C@@H]1CN2CCC3(Nc4cccc(OC)c4C3=O)[C@@H]2C[C@@H]1/C(=C\OC)C(=O)OC (stereo not given in full),inactive,inactive,inactive,inactive,inactive,inactive,inactive,inactive,inactive,inactive,inactive,inactive
C[C@]12CC(O)C3[C@@H](CC[C@@H]4C[C@@H](O)CC[C@]34CO)[C@@]1(O)CC[C@@H]2C1=CC(=O)OC1 (stereo not given in full),inactive,inactive,inactive,inactive,inactive,inactive,inactive,inactive,inactive,inactive,inactive,inactive
C=C[C@]12C=CCN3CC[C@@]4(c5ccccc5NC(=O)[C@@H]4C1)[C@@H]32,inactive,inactive,inactive,inactive,inactive,inactive,inactive,inactive,inactive,inactive,inactive,inactive
CO[C@@H](/C=C/CC/C=C/C(=O)O)[C@@H](O)[C@H](C)/C=C(\C)[C@H](O)[C@H](C)C(=O)CCCC1CC(=O)NC(=O)C1,inactive,inactive,inactive,inactive,inactive,inactive,inactive,inactive,inactive,inactive,inactive,inactive
C=CC(C)(C)[C@@]12C[C@H]3C(=O)N/C(=C\c4cnc[nH]4)C(=O)N3[C@@H]1Nc1ccccc12,inactive,inactive,inactive,inactive,inactive,inactive,inactive,inactive,inactive,inactive,inactive,inactive
C/C(=C\[C@H](C)C(=O)C[C@H](O)CC1CC(=O)NC(=O)C1)[C@@H]1OC(=O)/C=C/CC/C=C/C=C/[C@@H]1C,inactive,inactive,inactive,inactive,inactive,inactive,inactive,inactive,inactive,inactive,inactive,24.1 µM (active)
CCC(=O)N[C@@H](C[C@H](C)C(Cl)(Cl)Cl)C(=O)N1C(=O)C=C(OC)[C@@H]1C[C@H](C)C(Cl)Cl,inactive,inactive,inactive,inactive,inactive,inactive,inactive,inactive,inactive,inactive,inactive,inactive
C=C(C)[C@H]1C(=O)c2c3c(cc4c5c(n1c24)[C@@]1(C)[C@@H](CC[C@H]2[C@](C)(/C=C/C=C(\C)C(=O)O)[C@@H](O)CC[C@@]21C)C5)C1=CC(C)(C)OC(C)(C)[C@H]1[C@@H]3O,,inactive,,,inactive,inactive,inactive,inactive,inactive,,,19.2 µM (active)
c1ccc2nc3c(cc2c1)[nH]c1ccccc13,inactive,inactive,inactive,inactive,1.72 µM (active),inactive,18.6 µM (active),inactive,inactive,inactive,inactive,inactive
CC[C@@H]1CN2CCc3c([nH]c4cccc(OC)c34)[C@@H]2C[C@@H]1/C(=C\OC)C(=O)OC,inactive,inactive,inactive,inactive,inactive,inactive,inactive,inactive,inactive,inactive,inactive,
C[C@]12CC(O)C3[C@@H](CCC4C[C@@H](O)CC[C@@]43CO)[C@@]1(O)CC[C@@H]2C1=CC(=O)OC1 (stereo not given in full),inactive,inactive,inactive,inactive,inactive,inactive,inactive,inactive,inactive,inactive,inactive,inactive
C/C=C/[C@@H]1[C@H]2C[C@@H](C)CC[C@@H]2C(C)=C[C@H]1C(=O)c1c(O)c(-c2ccc(O)cc2)c[nH]c1=O,inactive,inactive,inactive,inactive,inactive,inactive,inactive,inactive,inactive,inactive,inactive,inactive
